In publication PMC12136788:
Positions count from the first letter of the chain named. The full ranking holds about 5,800 sequences; the median of “enrichment r” is about 0.68, and the highest 2% start at about 11. The full list was thinned out, with the highest values kept by preference.

T1: UNK ZnF1-6 (called full-length) (human, UniProt Q9C0B0 30-357)
T1 sequence: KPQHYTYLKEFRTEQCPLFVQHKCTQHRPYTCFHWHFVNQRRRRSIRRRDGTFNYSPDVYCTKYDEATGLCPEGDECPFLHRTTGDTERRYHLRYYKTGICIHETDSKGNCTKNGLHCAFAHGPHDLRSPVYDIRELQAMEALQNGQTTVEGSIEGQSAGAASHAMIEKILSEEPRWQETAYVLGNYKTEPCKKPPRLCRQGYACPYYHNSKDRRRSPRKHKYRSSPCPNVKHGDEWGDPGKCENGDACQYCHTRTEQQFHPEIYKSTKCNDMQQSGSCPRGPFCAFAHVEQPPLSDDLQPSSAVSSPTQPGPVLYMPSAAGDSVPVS

B1: chr12:48145849:48145950:+|3pUTR|ENSG00000152556|msi1|FALSE|unique (ssRNA)
RNA: GGGAGUUCUACAGUCCGACGAUCCAUGACCAGUUCUGGCCAGGAGCUGGAGGAGCAGGCAGUGGGUGGGAGCUCCUUUUAGGUAGAAUUUAACAUGACUUCUGCCCCAGCUUUAUCUGUCACACAAGGCUGGGCACCUCUAGUCAACAGAGGAUUGAGCAUCA
B2: chr1:165890246:165890361:+|CDS|ENSG00000143179|unk|FALSE|unique (ssRNA)
RNA: GGGAGUUCUACAGUCCGACGAUCCUCCUGGGGCAGAAUGAGGUGGACUAUCGCCAGAAGCAGGUGGUCAUCCUGAGCCAGGAUAGCUUCUACCGUGUCCUUACCUCGGAGCAGAAGGCCAAAGCCCUGAAGGGCCAGUUCAACCAACAGAGGAUUGAGCAUCA
B3: chr2:96875881:96876275:-|three_prime_utr|ENSG00000168754|control|control|control (ssRNA)
RNA: GGGAGUUCUACAGUCCGACGAUCUCGCCCACCCCUCAGCCCUCCUCCCAGCCAUCUCCUCUUCCCUAAGGCCUCUGUCUCCAUAGCUCUGGUUUCCCUGGGCCUCAGUCCUCCCCACCCUCCUUCCUCUGUCUCCCUGUCACUCAACAGAGGAUUGAGCAUCA
B4: chr5:95604386:95604487:+|3pUTR|ENSG00000164291|msi1|total|mutant (ssRNA)
RNA: GGGAGUUCUACAGUCCGACGAUCCCUGCCAUCCAGUUCCCCCUCCAAGAAGCAAGUACCGAAACCACCUGCUUACGCAUUUUCCGAGAUUGGCCACAAAUUUAUAAACAAAUGUAUAUAUUCCUUUCCCCCUACACAAACGGUCAACAGAGGAUUGAGCAUCA
B5: ENSG00000198589:be:win_9101|3pUTR|ENSG00000198589|bound_else_gene|NA|bound_elsewhere_windowed (ssRNA)
RNA: GGGAGUUCUACAGUCCGACGAUCUUCAAGCAUGUUUUAGACCUAGAAAAGUAUGGUUUGGGGGAGGCUAUUUUAUUGUGUGGUUAGCACAAGGAAUCUAAUUUAUAGCAAGUGUGAAAUAGUUACCAUUUUUUCCUGAUCUGUCAACAGAGGAUUGAGCAUCA
B6: chr1:229632307:229632408:+|CDS|ENSG00000135763|unk|FALSE|bound_elsewhere (ssRNA)
RNA: GGGAGUUCUACAGUCCGACGAUCAUUUUAUAAGAAAAAGCUUGAACUGAAGGAAGAUAUUGUUGAAAGGCUUUGGAUCUAUAUAGAUAACAUUUUACAUAGCAGAAAAUUGCAGAAUCUCCUCAAGAAUGGAAAGACCAUUAACAACAGAGGAUUGAGCAUCA
B7: chr2:1632960:1633155:-|3pUTR|ENSG00000130508|msi1|FALSE|unique (ssRNA)
RNA: GGGAGUUCUACAGUCCGACGAUCGUCCAUUUUUUAGGUAUUAGAUAUGGCAGAAAAACCAUUUCCACUAUGCAAAGUUCUUUUAGACGUCAGUGAAAAUCAACUCUCAUACCUCAUGGUCUCUCUUUAAUUGACCAAAACCUUCAACAGAGGAUUGAGCAUCA
B8: ENSG00000168936:stop:overlap|stop_codon|ENSG00000168936|stop_codon|NA|stop_codon (ssRNA)
RNA: GGGAGUUCUACAGUCCGACGAUCGUGUGGCCAGCACCAACCCUGCUGUGCAGGCCUUUGACAUCUGGAGCUGGAGGCCUGCAUAGGCUGCAUGCAGACACGUGCCAGCGUGAAGCUGGUGAAGACCUGCCAGGAGGCAGCCACCAACAGAGGAUUGAGCAUCA
B9: chr3:62294290:62294391:+|3pUTR|ENSG00000144724|msi1|FALSE|unique (ssRNA)
RNA: GGGAGUUCUACAGUCCGACGAUCAACUAGUCCUCUAAAAAUUCCCUAUUACUCCUAUAGCAAUCUAAUAAAAACUACCUACAUAGUUACUGUUUUCUUUCCUUCUUUGCCAAAUGUUUUAUAAUAAAUCUCUUAAUUACAUACCAACAGAGGAUUGAGCAUCA
B10: chr17:75827259:75827360:-|3pUTR|ENSG00000092929|unk|total|mutant (ssRNA)
RNA: GGGAGUUCUACAGUCCGACGAUCGGACAGUUUGGCUGCUGUGUCUGCUGCGCACGCCCCCUCCCCGGACAGCACCUGCCACCCCGAAACUUUCUCCGCAAAAAAAUUAAUAAAAACAAAUCCAUUGUCCUCUUAAAAUAUGCCCAACAGAGGAUUGAGCAUCA
B11: chr8:48920054:48920155:-|CDS|ENSG00000019549|unk|total|mutant (ssRNA)
RNA: GGGAGUUCUACAGUCCGACGAUCACCUAUUCAACUUUUUCUGGGCUGGCCAAACAUAAGCAGCUGCACUGCGAUGCCCAGUCCCGAAAAUCUUUCAGCUGUAAAUACUGUGACAAGGAAUAUGUGAGCCUGGGCGCCCUGAAGCAACAGAGGAUUGAGCAUCA
B12: chr17:75827259:75827360:-|3pUTR|ENSG00000092929|unk|FALSE|unique (ssRNA)
RNA: B10 RNA with C83U, C84A, C95U, C96A
B13: chr1:151249111:151249212:+|3pUTR|ENSG00000143398|unk|FALSE|unique (ssRNA)
RNA: GGGAGUUCUACAGUCCGACGAUCGCAGAUUGUUGAAUUCCUGUUCUAUCCCUUCUCUAUCCCACCCUGCCUUGAUAAUAUGUUAGCCCAUACCCCAAAUAACUGUCUAUAUUAGACACCCCCAGCCAGUUUCUGGCUGCCUGUCAACAGAGGAUUGAGCAUCA
B14: ENSG00000070961:be:win_4401|3pUTR|ENSG00000070961|bound_else_gene|NA|bound_elsewhere_windowed (ssRNA)
RNA: GGGAGUUCUACAGUCCGACGAUCGUUAUGACAUCUGUCCUAAUUAGUUUCUUAAAUACAUUUACUACUUAAUGGUUUUGAAGCAACUGUUUAAUUUUUAAAAUUUUUGAAAACUUGCUAAUAACCUUUUGUUCAGAAUUUAGUCAACAGAGGAUUGAGCAUCA
B15: chr17:77216858:77216994:+|3pUTR|ENSG00000129657|unk|FALSE|bound_elsewhere (ssRNA)
RNA: GGGAGUUCUACAGUCCGACGAUCUGUUUCUACCUUUAGUACCUUGCCACUCUUUUAAAACGCUGCUGUCAUUUCCCAUUUCUUAGUACUAAUGAUUCUUUGAUUCUCCCUCUAUUAUGUCUUAAUUCACUUUCCUUCCUAAAUCAACAGAGGAUUGAGCAUCA
B16: chr20:3963869:3963970:-|CDS|ENSG00000101236|unk|FALSE|bound_elsewhere (ssRNA)
RNA: GGGAGUUCUACAGUCCGACGAUCAAUCUGCCUCUCAACAUAUAUAUUGUGGUUUUUGGUACUGCUAUAUUUGUCUUCAUCCUUAGUUUACUCUUCUGUUGCUACUUGAUUAGGUAACCAAUUUUCAUUCUAUGUUACUUCAAACAACAGAGGAUUGAGCAUCA
B17: chr12:64147824:64147925:+|3pUTR|ENSG00000196935|unk|total|mutant (ssRNA)
RNA: GGGAGUUCUACAGUCCGACGAUCCAUCUCUGUGGUGUCUUUGUUCCUUUCCUUUCAUUCAUCACUACUUUCUCCUUGACAGCCCGCUUGCAUUAAAUAAUGUGAAACUUUUACCUUUAAAAUAUUUUUUUAUCUCACUUUCAUCAACAGAGGAUUGAGCAUCA
B18: ENSG00000107863:be:win_5701|CDS|ENSG00000107863|bound_else_gene|NA|bound_elsewhere_windowed (ssRNA)
RNA: GGGAGUUCUACAGUCCGACGAUCAGCACCUUGGCUUCAACAAACAGGCCCCUUCUUUCCAUACCACCACAGUCACCUGACCAAAUAAACGGAGAAAGCUUCCAGAACGUGAGCAAAAAUGCUAGUUCUGCAGCGAAUGCCCAACAACAGAGGAUUGAGCAUCA
B19: chr3:62294290:62294391:+|3pUTR|ENSG00000144724|msi1|total|mutant (ssRNA)
RNA: B9 RNA with U27C, A28C, U57C, A58C, U83C, A84C
B20: ENSG00000113300:stop:overlap|stop_codon|ENSG00000113300|stop_codon|NA|stop_codon (ssRNA)
RNA: GGGAGUUCUACAGUCCGACGAUCUGGAGCUCUUACUGCCUUUCCUGCCCCAAGUCAACGGCAUCCACCUUCCUGGCAGGAGGUAGUCAAGCACCUUCAGAGGACAGCCUUGAUUCACUUGUAAACUUGUGAAAAUCUGAACAUCAACAGAGGAUUGAGCAUCA

What follows are binders tested against T1, UNK ZnF1-6 (called full-length) (assay: nsRBNS (natural sequence RNA bind-n-seq); RBNS binding buffer (assumed for nsRBNS): 25 mM Tris pH 7.5, 150 mM KCl, 3 mM MgCl2, 0.01% Triton X-100, 500 ug/ml BSA, 20 U/ml SUPERase-In, 4 C; UNK is unkempt and MSI1 is Musashi-1; names of the RNAs are library labels; protein concentration not given here; high values mean tight binding).

Row | Binder | binding signal [enrichment R]
1 | B1 | 6.28
2 | B2 | 0.748
3 | B3 | 1.84
4 | B4 | 1.51
5 | B5 | 2.96
6 | B6 | 2.37
7 | B7 | 0.915
8 | B8 | 1.06
9 | B9 | 68.7
10 | B10 | 0.989
11 | B11 | 0.712
12 | B12 | 25.7
13 | B13 | 2.26
14 | B14 | 5.85
15 | B15 | 14
16 | B16 | 2.08
17 | B17 | 2.22
18 | B18 | 0.589
19 | B19 | 3.11
20 | B20 | 21.5
